Among the test systems are SR leukemia; RPMI-8226 leukemia; OVCAR-8 ovarian; OVCAR-5 ovarian; OVCAR-4 ovarian; SK-OV-3 ovarian; IGROV1 ovarian; OVCAR-3 ovarian; HS 578T breast; NCI/ADR-RES ovarian; T-47D breast; BT-549 breast; MDA-MB-435 melanoma; SW-620 colon; MCF7 breast; HCT-116 colon; HCC-2998 colon; KM12 colon.
Common to all, as to test: NCI-60 one-dose screen, 48 h (100 = growth as untreated, 0 = no growth, -100 = all killed)
Common to all, as to settings: 10 µM unless noted

Compounds without any hit were thinned out: in the full panel of roughly 83,000, 20% have a hit.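 Single-concentration screen, 48 h exposure, 96-well plates. Endpoint: percent growth. Below 10 = active.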 Values without a mark were called inactive. Calls of active or inactive are those of the source.

On to `CCCCSc1ccc2nc(-c3ccc(OCCCN=C(N)N)cc3)cn2c1`, for which the growth with SR leukemia was 85.8%; in the experiment with RPMI-8226 leukemia, -27.2% (active); with OVCAR-8 ovarian it was 90.9%; in the experiment on OVCAR-5 ovarian, 73%; in the experiment with OVCAR-4 ovarian, 96.8%; in the experiment on SK-OV-3 ovarian, 111%. In addition, the growth with IGROV1 ovarian was 52.3%; in the experiment with OVCAR-3 ovarian, 30.8%; with HS 578T breast it was 35.5%; in the experiment on NCI/ADR-RES ovarian, 104%; with T-47D breast it was 90.7%; with BT-549 breast it was 54.2%. The growth was 47.6% with MDA-MB-435 melanoma; 83.5% in the experiment with SW-620 colon; 47% with MCF7 breast; 42.2% in the experiment on HCT-116 colon; 59.2% with HCC-2998 colon; 34.3% in the experiment with KM12 colon.
For the compound `O=C(CN1C(=O)S/C(=C\C(Cl)=C\c2ccccc2)C1=O)NCCCn1ccnc1`, the growth in the experiment on SR leukemia was 2.18% (active); with RPMI-8226 leukemia it was 0.978% (active); in the experiment on OVCAR-8 ovarian, 12.4%; in the experiment with OVCAR-5 ovarian, 80.1%; with OVCAR-4 ovarian, 43.1%; with SK-OV-3 ovarian, 86%. The growth in the experiment on IGROV1 ovarian was 2.87% (active); with OVCAR-3 ovarian, 1.07% (active); in the experiment on HS 578T breast it was 51.7%; with NCI/ADR-RES ovarian, 81.2%; in the experiment on T-47D breast, 21.3%; in the experiment on BT-549 breast, 43.8%. Besides, the growth was 20.2% in the experiment on MDA-MB-435 melanoma; 3.27% (active) in the experiment on SW-620 colon; 15% in the experiment with MCF7 breast; -57.2% (active) in the experiment with HCT-116 colon; 73.5% in the experiment with HCC-2998 colon; 33.9% in the experiment with KM12 colon.
As to `COc1ccc2c(O)c(/C=C3\N=Nc4nc(C)ccc43)oc2c1CC1CCNCC1`, the growth in the experiment on SR leukemia was -27.5% (active); with RPMI-8226 leukemia, 96.7%; in the experiment on OVCAR-8 ovarian it was 68.4%; with OVCAR-5 ovarian it was 65%; in the experiment with OVCAR-4 ovarian it was 74.2%; with SK-OV-3 ovarian, 80.8%. Also, the growth was 60.8% in the experiment on IGROV1 ovarian; 83.8% in the experiment on OVCAR-3 ovarian; 57.9% in the experiment on HS 578T breast; 104% with NCI/ADR-RES ovarian; 89.5% in the experiment on T-47D breast; 60.4% in the experiment with BT-549 breast. Besides, the growth in the experiment with MDA-MB-435 melanoma is 42.7%; with SW-620 colon it was 38.9%; in the experiment with MCF7 breast it was 67.3%; in the experiment on HCT-116 colon, 35.3%; with HCC-2998 colon it was 78.1%; in the experiment on KM12 colon it was 38.2%.
Consider `CN(C)C1CCN(C(=O)c2ccc(NC(=O)Nc3ccc(-c4nc(N5CCOCC5)c5cccn5n4)cc3)cc2)CC1`, for which the growth with SR leukemia was 8.47% (active); in the experiment with RPMI-8226 leukemia, -20.8% (active); with OVCAR-8 ovarian it was -0.587% (active); in the experiment with OVCAR-5 ovarian, -0.314% (active); in the experiment on OVCAR-4 ovarian, -26.9% (active); with SK-OV-3 ovarian, -30.8% (active). The growth was -26.4% (active) in the experiment on IGROV1 ovarian; -12% (active) in the experiment with OVCAR-3 ovarian; -32.6% (active) with HS 578T breast; 85.1% in the experiment on NCI/ADR-RES ovarian; -36% (active) in the experiment on T-47D breast; -7.28% (active) in the experiment on BT-549 breast. Also, the growth with MDA-MB-435 melanoma is 1.97% (active); in the experiment with SW-620 colon, 9.03% (active); with MCF7 breast, -4.03% (active); in the experiment on HCT-116 colon, 5.84% (active); in the experiment on HCC-2998 colon, 3.23% (active); with KM12 colon it was 5.54% (active).
`O=C(/C=C/C12c3ccccc3C(c3ccccc31)C1C(=O)NC(=O)C12)c1ccncc1` (stereo unspecified): the growth is 1.11% (active) in the experiment on SR leukemia; -29.6% (active) in the experiment on RPMI-8226 leukemia; 1.79% (active) in the experiment with OVCAR-8 ovarian; 13.7% in the experiment with OVCAR-5 ovarian; 31.8% in the experiment with OVCAR-4 ovarian; 71.8% in the experiment on SK-OV-3 ovarian. For the same compound, the growth with IGROV1 ovarian is 9.72% (active); with OVCAR-3 ovarian, 4.84% (active); in the experiment with HS 578T breast, 38%; in the experiment with NCI/ADR-RES ovarian it was 23.9%; with T-47D breast, -4.38% (active); in the experiment on BT-549 breast it was 15.7%. Besides, the growth is 9.93% (active) in the experiment on MDA-MB-435 melanoma; 13.4% in the experiment with SW-620 colon; 3.34% (active) with MCF7 breast; -16.5% (active) with HCT-116 colon; 88.2% with HCC-2998 colon; 7.72% (active) in the experiment on KM12 colon.
As to `Clc1cccc(Nc2ncnc3ccc(-c4cncc(-n5cnnn5)c4)cc23)c1`, the growth in the experiment on SR leukemia is 71.2%; in the experiment with RPMI-8226 leukemia, 35.5%; with OVCAR-8 ovarian it was 75.1%; with OVCAR-5 ovarian it was 65.2%; in the experiment with OVCAR-4 ovarian, 90.2%; in the experiment with SK-OV-3 ovarian it was -4.88% (active). Also, the growth in the experiment on IGROV1 ovarian is 26.1%; in the experiment on OVCAR-3 ovarian, 66.1%; in the experiment with HS 578T breast it was 67.2%; in the experiment with NCI/ADR-RES ovarian, 76.4%; in the experiment with T-47D breast, 44.8%; in the experiment with BT-549 breast it was 44.9%. The growth in the experiment on MDA-MB-435 melanoma was 89.8%; with SW-620 colon, 96.8%; in the experiment on MCF7 breast, 67.7%; with HCT-116 colon, 38.1%; in the experiment with HCC-2998 colon it was 93.6%; in the experiment with KM12 colon it was 91.4%.
In the case of `O=C(NNc1ccccc1)c1ncc[nH]1`, the growth was 104% in the experiment with SR leukemia; 53.5% in the experiment with RPMI-8226 leukemia; 80.9% in the experiment with OVCAR-8 ovarian; 65.3% with OVCAR-5 ovarian; 48.4% in the experiment on OVCAR-4 ovarian; 81.2% with SK-OV-3 ovarian. Besides, the growth in the experiment on IGROV1 ovarian was 71.1%; with OVCAR-3 ovarian, 64.3%; with HS 578T breast it was 89.2%; in the experiment with NCI/ADR-RES ovarian, 78.6%; with T-47D breast, 43.6%; with BT-549 breast it was 101%. The growth with MDA-MB-435 melanoma was 24.2%; in the experiment on SW-620 colon, 60.7%; in the experiment with MCF7 breast, 56.5%; in the experiment with HCT-116 colon, 64.4%; with HCC-2998 colon it was 60.6%; in the experiment on KM12 colon, 29.5%.

The values above are taken from PubChem BioAssay (NCI).
